Screening data: PubChem BioAssay, The Scripps Research Institute Molecular Screening Center
Shown are actives, neighbours in structure and some others; about 1.8% of the full set was active somewhere.
Fam108B counter: mouse Fam108B serine hydrolase inhibitors, primary screen, counter-screen for RBBP9 inhibitor project, biochemical, fluorescence polarization | AID 1947, 2009 | recombinant Fam108B, FP-Rh probe fluorescence polarization | 300,000 compounds, 0.33% hits | inhibition, % at 9.51 µM;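 active means inhibition above the screen mean inhibition plus 3 SD, computed separately per campaign, cut at about 18% in these data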;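 further: inhibitors lower polarization as less probe binds the enzyme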
GSTO1 counter: inhibitors of recombinant GSTO1, primary screen, counter-screen for RBBP9 inhibitor project, biochemical, fluorescence polarization; Glutathione S-transferase omega-1 (Homo sapiens), P78417; activity-based probe fluorescence polarization; inhibition, % at 5.96 µM; 300,000 compounds, 1.1% hits; AID 1974, 2009;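 active means inhibition above the campaign mean inhibition plus 3 SD, cut at about 35% in these data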;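 further: 0% = GSTO1-1 with DMSO and 100% = wells lacking GSTO1-1 enzyme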
PAD4 FP inh: human PAD4 inhibitors, primary screen, biochemical, fluorescence polarization, 1536-well format; inhibition, % at 6.36 µM; 330,000 compounds, 0.41% hits; recombinant PAD4, RCA probe fluorescence polarization;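 active means percent inhibition above a cutoff equal to the mean of all tested compounds plus 3 SD, cut at about 15% in these data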;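 further: 0% = PAD4 with RCA probe and DMSO and 100% = probe without PAD4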
LYPLA2 counter: LYPLA2 inhibitors, primary screen, counter-screen for PME1 inhibitor project, biochemical, fluorescence polarization, FP-Rh probe ABPP; Acyl-protein thioesterase 2 (Homo sapiens), O95372; recombinant LYPLA2; inhibition, % at 5.9 µM; 320,000 compounds, 0.38% hits;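 active means inhibition above the screen-wide mean plus 3 SD, limit set per campaign, cut at about 26% in these data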;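 further: 0% = LYPLA2 with DMSO and 100% = wells lacking LYPLA2 enzyme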
Target sequence (O95372 whole entry, looked up): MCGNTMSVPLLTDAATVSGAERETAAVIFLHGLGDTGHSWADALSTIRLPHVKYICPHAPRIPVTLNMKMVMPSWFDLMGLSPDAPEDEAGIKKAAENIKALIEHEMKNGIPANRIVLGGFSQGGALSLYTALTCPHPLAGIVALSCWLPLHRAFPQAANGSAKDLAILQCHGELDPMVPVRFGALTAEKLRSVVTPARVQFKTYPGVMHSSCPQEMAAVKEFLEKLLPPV
LYPLA1 inh: LYPLA1 inhibitors, primary screen, counter-screen for PME1 inhibitor project, biochemical, fluorescence polarization, FP-Rh probe ABPP. Acyl-protein thioesterase 1 (Homo sapiens), O75608. inhibition, % at 5.9 µM. recombinant LYPLA1. 320,000 compounds, 0.16% hits;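 active means inhibition above the mean of all tested compounds plus 3 SD, set per campaign, cut at about 14% in these data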;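 further: inhibitors block serine hydrolase probe labeling of LYPLA1 so polarization falls; 0% = enzyme with DMSO and 100% = wells lacking LYPLA1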
Target sequence (O75608 whole entry, looked up): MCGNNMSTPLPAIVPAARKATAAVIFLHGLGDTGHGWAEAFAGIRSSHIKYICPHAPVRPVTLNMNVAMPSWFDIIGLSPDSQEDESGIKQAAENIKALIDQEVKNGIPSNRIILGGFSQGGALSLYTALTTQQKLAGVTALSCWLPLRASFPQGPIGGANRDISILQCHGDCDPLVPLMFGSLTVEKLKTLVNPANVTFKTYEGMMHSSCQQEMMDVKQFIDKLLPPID
PME-1 inh: PME-1 inhibitors via competitive probe labeling, primary screen, biochemical, fluorescence polarization, FP-Rh probe, HTS; Protein phosphatase methylesterase 1 (Homo sapiens), Q9Y570; recombinant PME-1; inhibition, % at 5.9 µM; 320,000 compounds, 0.53% hits; AID 2130, 2009;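 active means inhibition above the campaign mean of all compounds plus 3 SD, cut at about 26% in these data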;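 further: competitive labeling of PME-1 active site by serine hydrolase directed probe; 0% = PME-1 with DMSO and 100% = wells lacking PME-1 enzyme; inhibitors block probe labeling so polarization falls and inhibition rises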
PAD4 FP conf: human PAD4 inhibitors, confirmation, biochemical, fluorescence polarization; 1,200 compounds, 28% hits; shares compounds with PAD4 FP inh; inhibition, % at 6.36 µM; recombinant PAD4, RCA probe fluorescence polarization;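 active means mean inhibition across replicates above the hit cutoff set by the earlier primary screen, cut at about 15% in these data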;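 further: inhibitors block active-site labeling by the probe so polarization falls; 0% = PAD4 with probe and DMSO and 100% = probe without PAD4 enzyme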
* = called active by the depositor; . = not tested or not shown.

SMILES	Fam108B counter	GSTO1 counter	PAD4 FP inh	LYPLA2 counter	LYPLA1 inh	PME-1 inh	PAD4 FP conf
CC(=O)c1cccc(NC(=O)CSC(=O)c2ccccc2)c1	-1	3	15*	8	4	9	18*
O=c1c2cc(F)ccc2sn1-c1ccc(F)cc1	.	.	30*	12	2	8	25*
Cc1noc(NS(=O)(=O)c2ccc(NC(=O)CSc3nc4ccccc4s3)cc2)c1C	1	1	19*	2	-1	5	-5
COc1ccc(N2C(=O)CC(N3CCN(c4ccc(C(=O)c5cccnc5)cc4)CC3)C2=O)cc1 (centres undefined)	0	0	-2	23	6	-4	.
COc1ccccc1N1CCN(C(=O)CCC(=O)N2CCN(c3ccccc3OC)CC2)CC1	2	-8	-2	-1	1	-3	.
O=S(=O)(CCSc1nc2ccccc2o1)c1nc2ccccc2s1	0	-4	17*	1	0	8	16*
O=C(N/N=C\c1ccc(-c2ccccc2[N+](=O)[O-])o1)C1COc2cc3ccccc3cc2O1 (centres undefined)	-16	13	17*	-36	-20	-14	-5
CC(=O)N(c1ccc2oc(=O)sc2c1)S(=O)(=O)c1cccc2cccnc12	2	33	33*	5	0	4	22*
Nc1ccccc1O	.	.	15*	-2	1	3	0
COC(=O)c1cc(C(=O)NNC(=O)c2ccc3c(c2)OCO3)cc([N+](=O)[O-])c1	.	.	-8	-3	1	-1	.
Cc1ccc(CNS(=O)(=O)c2ccc(CN3C(=O)c4cccnc4C3=O)cc2)o1	6	7	0	1	1	2	.
Cc1ccc(-n2nc(C)c3c2OC(N)=C(C#N)C3c2ccc(F)cc2)cc1 (centres undefined)	6	42*	43*	3	3	5	-1
COC(=O)c1cnn(-c2ccccc2)c1C(OC)OC	2	-1	18*	0	3	-2	2
COc1cc2c(cc1NC(=O)c1ccncc1)oc1ccccc12	0	4	-4	15	-4	-8	.
CN(C)S(=O)(=O)c1cccc(NC(=O)CCCc2nc3ccccc3c(=O)[nH]2)c1	3	-2	29*	3	2	12	7
CCC(CC)C(=O)NCc1ccc2c(c1)cc(C)n2C	0	-2	-5	2	1	1	.
N#CCSc1nc2cc(C(=O)N3CCC(C(N)=O)CC3)ccc2c2nc3ccccc3n12	-1	1	22*	4	2	2	25*
Cc1ccc(C(=O)CN(CCCC(N)=O)S(=O)(=O)c2ccc([N+](=O)[O-])cc2)cc1	-2	-4	-3	9	-5	-5	.
CCOC(=O)[C@H]1[C@H]2COc3cc(OC)ccc3[C@@H]2N2C(=O)c3cc(OC)ccc3NC(=O)[C@@]12C	-2	2	-1	5	0	0	.
CC(C)[C@H](N)c1nnc(SCC(=O)c2ccc(Cl)cc2)o1	1	24	15*	-1	-1	-1	3
CN(C)C(=O)CCC(=O)N1CCCC(C(=O)c2ccc(C(F)(F)F)cc2)C1 (centres undefined)	2	9	0	2	3	2	.
CC1(NC(=O)Cc2csc(-c3ccc(Cl)cc3)n2)CCS(=O)(=O)C1 (centres undefined)	.	.	0	.	.	.	.
CCOC(=O)c1ccc(-n2[nH]c(-c3ccccc3)cc2=O)cc1	0	36*	40*	9	4	9	-16
COc1cc(C=O)ccc1OCc1ccncc1	1	-2	28*	0	-4	-2	-6
Cc1cc(C)cc(NC2=C(N)C(=O)c3ccccc3C2=O)c1	3	22	13	22	1	6	.
